About 79,000 compounds went through this panel and 15% of them were active in at least one assay; those are over-represented in the sample as a whole. A number with no mark means an inactive call. Activity calls are given as the source filed them. Rule as the data show it: active = growth inhibition above about 70%; inactive = the rest.

Consider six compounds from PubChem BioAssay (NCI).

The nature of experiment [1]: NCI Yeast Anticancer Drug Screen. Data for the rad50 strain (AID 155).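 Also: 0% = growth of vehicle-only cultures of the same strain.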 Conditions: S. cerevisiae rad50 strain growth inhibition, hits give high values. In a few lines:
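Vehicle-treated cultures provide the reference for the growth inhibition reported for compound-exposed, repair-deficient yeast.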

Experiment [2] is described as follows: NCI Yeast Anticancer Drug Screen. Data for the mec2-1 strain (AID 157). Conditions: S. cerevisiae mec2-1 strain, hits give high values. An outline of the steps: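 Each compound was tested on mec2-1 yeast, a strain altered in DNA damage repair or cell cycle control. Growth inhibition is reported relative to vehicle.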
The nature of experiment [3]: NCI Yeast Anticancer Drug Screen. Data for the sgs1 mgt1 strain (AID 161).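 Also: 0% = growth of cultures given vehicle only.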 Conditions: S. cerevisiae sgs1 mgt1 strain, hits give high values. An outline of the steps:
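Test agents were incubated with a DNA-repair-mutant yeast strain. Growth was then read and compared against vehicle-treated controls.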

A short description of experiment [4]: NCI Yeast Anticancer Drug Screen. Data for the cln2 rad14 strain (AID 165).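 Also: 0% = growth equal to vehicle treated cultures.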 The following applies: S. cerevisiae cln2 rad14 strain, hits give high values. An outline of the steps:
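Test compounds were added to cln2 rad14 yeast cultures; inhibition of growth was then determined by comparison with vehicle treatment.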

Experiment [5] can be described thus: NCI Yeast Anticancer Drug Screen. Data for the bub3 strain (AID 167). The following applies: S. cerevisiae bub3 mutant strain, hits give high values. In a few lines: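 Mutant yeast screening strain plus compound; vehicle-treated cultures serve as the 0% inhibition reference.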
Experiment [6] can be described thus: NCI Yeast Anticancer Drug Screen. Data for the mlh1 rad18 strain (AID 175). Conditions: S. cerevisiae mlh1 rad18 strain growth inhibition, hits give high values. An outline of the steps:
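Inhibition values reflect reduced growth of mutant yeast versus vehicle-treated controls following compound exposure; the mutations affect DNA damage repair.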

[7] abbreviates: at 5.0 µM (retest, dose inferred, filed as 0.5).
[8] abbreviates: at 50.0 µM (retest, dose inferred, filed as 5.0).

Turning to `CC1(C)N=C(N)N=C(N)N1c1cccc(CCCCC(=O)CCl)c1`, the growth inhibition in experiment [1] (setting [7]) was 15%; in experiment [1] (setting [8]), 89% (active); in experiment [1] (at 50.0 µM), 95.8% (active); in experiment [2] (setting [7]), 0%; in experiment [2] (setting [8]) it was 72% (active); in experiment [2] (at 50.0 µM), 95% (active). The growth inhibition was -5% in experiment [3] (setting [7]); 79% (active) in experiment [3] (setting [8]); 95.9% (active) in experiment [3] (at 50.0 µM); -5% in experiment [4] (setting [7]); 62% in experiment [4] (setting [8]); 81.6% (active) in experiment [4] (at 50.0 µM). Moreover, the growth inhibition was -5% in experiment [5] (setting [7]); 51% in experiment [5] (setting [8]); 86.7% (active) in experiment [5] (at 50.0 µM); -18% in experiment [6] (setting [7]); 91% (active) in experiment [6] (setting [8]); 97.8% (active) in experiment [6] (at 50.0 µM).

Regarding `COCC1C(=O)c2cc3c(cc2C12C=CC1(C=C2)OCCO1)OCO3` (stereo not drawn), the growth inhibition in experiment [1] (setting [7]) is 36%; in experiment [1] (setting [8]) it was 7%; in experiment [1] (at 50.0 µM) it was 86% (active); in experiment [2] (setting [7]), 15%; in experiment [2] (setting [8]), -7%; in experiment [2] (at 50.0 µM), 91.8% (active). Further, the growth inhibition in experiment [3] (setting [7]) was 35%; in experiment [3] (setting [8]), -2%; in experiment [3] (at 50.0 µM), 92.8% (active); in experiment [4] (setting [7]) it was 9%; in experiment [4] (setting [8]), 20%; in experiment [4] (at 50.0 µM), 90.2% (active). For the same compound, the growth inhibition is 40% in experiment [5] (setting [7]); -7% in experiment [5] (setting [8]); 91.1% (active) in experiment [5] (at 50.0 µM); 50% in experiment [6] (setting [7]); -14% in experiment [6] (setting [8]); 88.2% (active) in experiment [6] (at 50.0 µM).

As to `COc1cc(C(c2cc3c(cc2O)OCO3)N2CCCCC2)cc(OC)c1OC` (stereo not drawn), the growth inhibition in experiment [1] (setting [7]) is -4%; in experiment [1] (setting [8]), 13%; in experiment [1] (at 50.0 µM), 25%; in experiment [2] (setting [7]), 0%; in experiment [2] (setting [8]), 20%; in experiment [2] (at 50.0 µM) it was 34.6%. Also, the growth inhibition is -5% in experiment [3] (setting [7]); -33% in experiment [3] (setting [8]); 21.8% in experiment [3] (at 50.0 µM); -6% in experiment [4] (setting [7]); -3% in experiment [4] (setting [8]); 67.5% in experiment [4] (at 50.0 µM). Besides, the growth inhibition is -1% in experiment [5] (setting [7]); 4% in experiment [5] (setting [8]); 31.6% in experiment [5] (at 50.0 µM); -6% in experiment [6] (setting [7]); 6% in experiment [6] (setting [8]); 62.6% in experiment [6] (at 50.0 µM).

For the compound `CCCCCCCCCCCCCC(=O)N1CCOCC1`, the growth inhibition was 0% in experiment [1] (setting [7]); 99% (active) in experiment [1] (setting [8]); 97.8% (active) in experiment [1] (at 50.0 µM); -3% in experiment [2] (setting [7]); 100% (active) in experiment [2] (setting [8]); 99.7% (active) in experiment [2] (at 50.0 µM). For the same compound, the growth inhibition is -3% in experiment [3] (setting [7]); 99% (active) in experiment [3] (setting [8]); 98% (active) in experiment [3] (at 50.0 µM); -1% in experiment [4] (setting [7]); 99% (active) in experiment [4] (setting [8]); 96.5% (active) in experiment [4] (at 50.0 µM). Moreover, the growth inhibition in experiment [5] (setting [7]) was 4%; in experiment [5] (setting [8]), 99% (active); in experiment [5] (at 50.0 µM), 99.6% (active); in experiment [6] (setting [7]), 7%; in experiment [6] (setting [8]), 99% (active); in experiment [6] (at 50.0 µM), 99.3% (active).

With `Cc1cccc(/C=N/Nc2cc(C)c3ccccc3n2)n1`, the growth inhibition in experiment [1] (setting [7]) was 10%; in experiment [1] (setting [8]), 89% (active); in experiment [1] (at 50.0 µM), 96.8% (active); in experiment [2] (setting [7]) it was 10%; in experiment [2] (setting [8]) it was 96% (active); in experiment [2] (at 50.0 µM), 89.2% (active). Moreover, the growth inhibition in experiment [3] (setting [7]) was 16%; in experiment [3] (setting [8]), 96% (active); in experiment [3] (at 50.0 µM), 97.8% (active); in experiment [4] (setting [7]), 5%; in experiment [4] (setting [8]), 86% (active); in experiment [4] (at 50.0 µM) it was 82.3% (active). The growth inhibition in experiment [5] (setting [7]) was -5%; in experiment [5] (setting [8]), 95% (active); in experiment [5] (at 50.0 µM) it was 93.6% (active); in experiment [6] (setting [7]), 14%; in experiment [6] (setting [8]), 96% (active); in experiment [6] (at 50.0 µM), 82.8% (active).

As to `O=C(O)C1CC2C3(Cl)C(Cl)=C(Cl)C(Cl)C2(CC1c1c2ccc(=O)c(O)c-2oc2c(O)c(O)ccc12)C3(Cl)Cl` (stereo not drawn), the growth inhibition in experiment [1] (setting [7]) was 5%; in experiment [1] (setting [8]), 96% (active); in experiment [1] (at 50.0 µM), 49.9%; in experiment [2] (setting [7]), 21%; in experiment [2] (setting [8]), 97% (active); in experiment [2] (at 50.0 µM) it was 49.6%. Moreover, the growth inhibition in experiment [3] (setting [7]) is 3%; in experiment [3] (setting [8]), 97% (active); in experiment [3] (at 50.0 µM), -0.25%; in experiment [4] (setting [7]) it was 9%; in experiment [4] (setting [8]) it was 93% (active); in experiment [4] (at 50.0 µM), 53.2%. For the same compound, the growth inhibition in experiment [5] (setting [7]) was -2%; in experiment [5] (setting [8]) it was 96% (active); in experiment [5] (at 50.0 µM), 46.2%; in experiment [6] (setting [7]), 4%; in experiment [6] (setting [8]), 95% (active); in experiment [6] (at 50.0 µM), 51.5%.
